Measurements taken from PubChem BioAssay (Tox21).
Inconclusive results are not listed. Activity calls are given as the source filed them. Unless noted, calls follow the shape of the dose curve; as a rule, active = well fitted curve in the direction sought with a large enough effect in the repeat runs; inconclusive = weak or mixed curves; inactive = no such curve, though single readings can be large; an effect the other way counts as inactive or inconclusive.

Columns and labels:
[1] = target: Thyrotropin-releasing hormone receptor (Homo sapiens) (UniProt P34981); test: qHTS assay to identify small molecule agonists of the thyrotropin-releasing hormone receptor (TRHR) signaling pathway (AID 1346891; calls by dose curve; also: series mostly up to about 58 µM)
Procedure, shortened: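 HEK293 cells expressing TRHR plated 18 h at 37 C/5% CO2, calcium dye-loaded 2 h at 37 C, then compound added (agonist mode); kinetic calcium fluorescence read 3 min at 1 s intervals; 15 concentrations in triplicate.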

[2] = Human pregnane X receptor (PXR) small molecule agonists, qHTS cell viability counter screen (AID 1346977); also: nearly all actives have a fitted effect of over 50% in size
Procedure, shortened: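 PXR-Luc HepG2 cells (2,000/well, 5% charcoal-stripped FBS) preincubated 5 hr, then exposed to compounds 24 hr at 37 C. Viability read in the same wells by CellTiter-Fluor fluorescence, reagent added at 23 hr, 1 hr incubation.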

[3] = Caspase-3/7 induction in HepG2 cells by small molecules, qHTS assay (AID 1346978); also: nearly all actives have a fitted effect of over 15% in size
Procedure, shortened: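 Wild-type HepG2 cells, 2,000/well, settled 5 hr at 37 C and 5% CO2, then compound-treated for 17 hr; caspase-3/7 activity read by luminescent Caspase-Glo 3/7 after 30 min at room temperature.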

[4] = Caspase-3/7 induction in CHO-K1 cells by small molecules, qHTS cell viability counter screen (AID 1346979); also: nearly all actives have a fitted effect of over 35% in size; also: potency is read from the fitted curve at half-maximal effect
Procedure, shortened: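 Wild-type CHO-K1 cells (1,500/well) treated with compound after 5 h plating; after 16 h at 37C, viability read as CellTiter-Fluor fluorescence following 1 h reagent incubation, in the same wells as the caspase read.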

[5] = Caspase-3/7 induction in CHO-K1 cells by small molecules, qHTS assay (AID 1346980); also: nearly all actives have a fitted effect of over 15% in size
Procedure, shortened: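 Wild-type CHO-K1 cells exposed to compounds for 17hr at 37 C, 5% CO2. Caspase-3/7 activity then measured by Caspase-Glo 3/7 luminescence after 30min at room temperature.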

[6] = Caspase-3/7 induction in HepG2 cells by small molecules, qHTS cell viability counter screen (AID 1346981); also: series mostly up to about 92 µM; nearly all actives have a fitted effect of over 30% in size
Procedure, shortened: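 Cell viability is measured as a cytotoxicity counter screen alongside the Caspase-Glo 3/7 readout in identical wells. Wild-type HepG2 cells are treated with test compounds for 16 hr at 37 C before CellTiter-Fluor addition and a 1-hr incubation.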

[7] = target: Nuclear receptor subfamily 1 group I member 2 (Homo sapiens) (UniProt O75469); test: Human pregnane X receptor (PXR) small molecule agonists, qHTS assay (AID 1346982); also: nearly all actives have a fitted effect of over 35% in size; also: potency is read from the fitted curve at half-maximal effect
Procedure, shortened: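 Cells: HepG2 stably carrying PXR-Luc. Medium held 5% charcoal-stripped FBS. Compounds in DMSO added after 5 hr plating, incubated 24 hr, then luminescence quantified with ONE-Glo.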

[8] = target: Cytochrome P450 2D6 (Homo sapiens) (UniProt P10635); test: Cytochrome P450 Family 2 Subfamily D Member 6 (CYP2D6) small molecule antagonists: luciferase reporter qHTS assay (AID 1671196); also: nearly all actives have a fitted effect of over 50% in size; also: potency is read from the fitted curve at half-maximal effect
Procedure, shortened: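 Enzyme and proluciferin substrate were first combined with test chemical for 10 min at room temperature. Adding NADPH regeneration solution started a 1 h reaction, stopped with luciferin detection reagent and read by luminescence 20 min later.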

[9] = target: Cytochrome P450 2C19 (Homo sapiens) (UniProt P33261); test: Cytochrome P450 Family 2 Subfamily C Member 19 (CYP2C19) small molecule antagonists: luciferase reporter qHTS assay (AID 1671197); also: nearly all actives have a fitted effect of over 65% in size; also: potency is read from the fitted curve at half-maximal effect
Procedure, shortened: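 P450-Glo CYP2C19 system: enzyme-substrate mix with compound 10 min at room temperature, then NADPH regeneration solution, 1 h at 37C. Proluciferin-to-luciferin conversion detected by luminescence after 20 min with detection reagent; ketoconazole as positive control.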

[10] = target: Cytochrome P450 2C9 (Homo sapiens) (UniProt P11712); test: Cytochrome P450 Family 2 Subfamily C Member 9 (CYP2C9) small molecule antagonists: luciferase reporter qHTS assay (AID 1671198); also: nearly all actives have a fitted effect of over 50% in size; also: potency is read from the fitted curve at half-maximal effect
Procedure, shortened: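 P450-Glo proluciferin substrate with CYP2C9 enzyme; 10 min RT preincubation, then NADPH regeneration 1 h at 37C; luciferin detection reagent 20 min RT, luminescence in relative luminescence units.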

[11] = target: Cytochrome P450 1A2 (Homo sapiens) (UniProt P05177); test: Cytochrome P450 Family 1 Subfamily A Member 2 (CYP1A2) small molecule antagonists: luciferase reporter qHTS assay (AID 1671199); also: nearly all actives have a fitted effect of over 50% in size; also: potency is read from the fitted curve at half-maximal effect
Procedure, shortened: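 Compounds were incubated with CYP1A2 and a luminogenic proluciferin substrate for 10 min at room temperature before the reaction was started with NADPH regeneration solution. After 1 h, detection reagent was added and light output, proportional to CYP activity, was recorded.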

[12] = target: Voltage-gated inwardly rectifying potassium channel KCNH2 (Homo sapiens) (UniProt Q12809); test: Human Ether-a-go-go-Related Gene (hERG) channel small molecule antagonists: fluorescence cell-based qHTS assay (AID 1671200)
Procedure, shortened: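 hERG-U2OS cells plated overnight at 37 C, loaded with FluxOR II dye 1 h at RT in dark; after 10 min, thallium stimulus added. Fluorescence (480/540 nm) read kinetically for 2 min at 1 s intervals.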

[13] = target: Cytochrome P450 3A4 (Homo sapiens) (UniProt P08684); test: Cytochrome P450 Family 3 Subfamily A Member 4 (CYP3A4) small molecule antagonists: luciferase reporter qHTS assay (AID 1671201); also: nearly all actives have a fitted effect of over 50% in size; also: potency is read from the fitted curve at half-maximal effect
Procedure, shortened: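 P450-Glo CYP3A4 luminescent assay: compounds preincubated 10 min at room temperature with enzyme and proluciferin substrate, NADPH regeneration added, 1 h room-temperature reaction, stopped with luciferin detection reagent; luminescence read after 20 min. Ketoconazole positive control.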

[14] = target: Nuclear receptor subfamily 1 group I member 2 (Rattus norvegicus) (UniProt Q9R1A7); test: Rat pregnane X receptor (rPXR) activation by small molecules, qHTS assay (AID 1346983); conditions: rPXR luciferase reporter cells, One-Glo luminescence, 24 h; max activation: hits give high values; also: nearly all actives have a fitted effect of over 20% in size
Procedure, shortened: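 Cell-based rPXR activation assay: rPXR cells, 2,000 per well, rested 5hr at 37 C, then exposed to compounds in DMSO for 24 hr at 37 C. Luciferase activity read by One-Glo luminescence after 30 min at room temperature.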

[15] = target: Nuclear receptor subfamily 1 group I member 2 (Homo sapiens) (UniProt O75469); test: Human pregnane X receptor (PXR) activation by small molecules, qHTS assay (AID 1346985); also: nearly all actives have a fitted effect of over 40% in size
Procedure, shortened: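 DPX-2 cells (HepG2 co-transfected with a PXR response element and a CYP3A4-promoter luciferase construct) were seeded at 2,000 per well, rested 5 hr at 37C, then exposed to DMSO-dissolved compounds for 24 hr. Activation was read as luciferase luminescence.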
% is scaled to controls: 0 for no effect and ±100 for the full control effect.

Cytochrome P450 2D6 (Homo sapiens), sequence (P10635 whole entry, looked up): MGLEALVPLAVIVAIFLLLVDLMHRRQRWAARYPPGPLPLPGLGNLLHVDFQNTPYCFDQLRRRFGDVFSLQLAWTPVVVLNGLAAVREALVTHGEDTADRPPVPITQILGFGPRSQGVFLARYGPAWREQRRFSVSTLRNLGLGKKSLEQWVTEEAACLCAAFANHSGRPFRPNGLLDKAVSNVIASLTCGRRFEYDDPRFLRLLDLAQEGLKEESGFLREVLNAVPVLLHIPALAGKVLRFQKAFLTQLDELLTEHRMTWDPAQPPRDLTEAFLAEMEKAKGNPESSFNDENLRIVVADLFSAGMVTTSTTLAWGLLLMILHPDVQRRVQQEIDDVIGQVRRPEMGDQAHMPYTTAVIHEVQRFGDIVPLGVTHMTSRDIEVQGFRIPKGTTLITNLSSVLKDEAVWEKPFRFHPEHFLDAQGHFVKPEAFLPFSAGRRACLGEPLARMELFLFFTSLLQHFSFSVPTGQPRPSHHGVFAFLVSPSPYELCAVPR
Cytochrome P450 3A4 (Homo sapiens), sequence (P08684 whole entry, looked up): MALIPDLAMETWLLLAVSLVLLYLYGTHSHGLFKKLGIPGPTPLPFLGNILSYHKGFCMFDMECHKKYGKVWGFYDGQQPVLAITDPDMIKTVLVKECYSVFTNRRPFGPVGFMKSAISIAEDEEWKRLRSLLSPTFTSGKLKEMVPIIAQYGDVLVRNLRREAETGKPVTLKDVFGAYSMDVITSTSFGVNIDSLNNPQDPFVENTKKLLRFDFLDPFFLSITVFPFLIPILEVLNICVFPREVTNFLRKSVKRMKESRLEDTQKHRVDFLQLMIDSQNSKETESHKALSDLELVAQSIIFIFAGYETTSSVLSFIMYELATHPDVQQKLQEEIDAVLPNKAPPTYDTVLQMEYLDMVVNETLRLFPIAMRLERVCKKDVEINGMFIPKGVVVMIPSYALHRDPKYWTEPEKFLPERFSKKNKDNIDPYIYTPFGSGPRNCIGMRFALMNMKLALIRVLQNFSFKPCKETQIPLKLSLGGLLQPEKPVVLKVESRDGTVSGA
Voltage-gated inwardly rectifying potassium channel KCNH2 (Homo sapiens), sequence (Q12809 whole entry, looked up): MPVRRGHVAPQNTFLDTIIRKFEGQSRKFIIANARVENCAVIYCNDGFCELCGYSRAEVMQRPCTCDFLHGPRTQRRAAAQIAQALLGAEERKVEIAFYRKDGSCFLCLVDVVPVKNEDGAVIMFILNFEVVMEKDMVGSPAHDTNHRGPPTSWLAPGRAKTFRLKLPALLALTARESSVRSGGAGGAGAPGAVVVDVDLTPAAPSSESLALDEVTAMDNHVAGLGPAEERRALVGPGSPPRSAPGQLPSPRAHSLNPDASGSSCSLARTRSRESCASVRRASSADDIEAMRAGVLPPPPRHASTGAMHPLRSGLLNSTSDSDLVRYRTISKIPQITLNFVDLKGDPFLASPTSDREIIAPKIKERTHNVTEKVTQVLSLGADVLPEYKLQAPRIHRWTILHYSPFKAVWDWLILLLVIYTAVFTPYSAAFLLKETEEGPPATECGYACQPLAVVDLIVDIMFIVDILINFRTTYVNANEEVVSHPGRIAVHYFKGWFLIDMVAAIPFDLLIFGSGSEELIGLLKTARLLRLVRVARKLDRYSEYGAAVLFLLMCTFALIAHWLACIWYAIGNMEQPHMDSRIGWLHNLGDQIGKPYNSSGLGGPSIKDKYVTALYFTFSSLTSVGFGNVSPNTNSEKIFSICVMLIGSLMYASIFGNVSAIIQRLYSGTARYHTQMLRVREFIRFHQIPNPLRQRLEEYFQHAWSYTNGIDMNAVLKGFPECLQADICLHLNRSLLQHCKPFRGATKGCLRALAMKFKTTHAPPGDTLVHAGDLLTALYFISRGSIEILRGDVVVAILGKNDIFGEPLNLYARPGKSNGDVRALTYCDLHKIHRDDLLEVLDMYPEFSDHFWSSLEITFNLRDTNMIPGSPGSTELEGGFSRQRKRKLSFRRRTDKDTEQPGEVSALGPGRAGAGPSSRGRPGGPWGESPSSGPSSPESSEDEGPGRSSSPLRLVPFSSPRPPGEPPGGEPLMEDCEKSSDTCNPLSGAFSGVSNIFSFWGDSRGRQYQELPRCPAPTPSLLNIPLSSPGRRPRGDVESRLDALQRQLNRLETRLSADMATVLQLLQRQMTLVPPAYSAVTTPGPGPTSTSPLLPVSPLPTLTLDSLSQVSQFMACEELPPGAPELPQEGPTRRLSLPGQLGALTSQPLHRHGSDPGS
Cytochrome P450 2C9 (Homo sapiens), sequence (P11712 whole entry, looked up): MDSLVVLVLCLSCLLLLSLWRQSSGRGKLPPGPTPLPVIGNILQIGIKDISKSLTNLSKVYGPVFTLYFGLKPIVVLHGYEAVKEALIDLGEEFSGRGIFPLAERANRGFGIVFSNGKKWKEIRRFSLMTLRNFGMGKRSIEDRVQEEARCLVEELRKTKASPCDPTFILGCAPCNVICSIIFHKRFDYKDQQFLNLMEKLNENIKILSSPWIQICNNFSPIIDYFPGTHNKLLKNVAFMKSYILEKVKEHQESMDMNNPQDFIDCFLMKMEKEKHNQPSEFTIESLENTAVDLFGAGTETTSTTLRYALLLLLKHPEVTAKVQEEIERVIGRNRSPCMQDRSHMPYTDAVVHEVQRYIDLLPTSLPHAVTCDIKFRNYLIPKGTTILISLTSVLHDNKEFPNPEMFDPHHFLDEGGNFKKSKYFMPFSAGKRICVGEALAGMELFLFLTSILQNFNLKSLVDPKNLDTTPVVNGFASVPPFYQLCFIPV
Thyrotropin-releasing hormone receptor (Homo sapiens), sequence (P34981 whole entry, looked up): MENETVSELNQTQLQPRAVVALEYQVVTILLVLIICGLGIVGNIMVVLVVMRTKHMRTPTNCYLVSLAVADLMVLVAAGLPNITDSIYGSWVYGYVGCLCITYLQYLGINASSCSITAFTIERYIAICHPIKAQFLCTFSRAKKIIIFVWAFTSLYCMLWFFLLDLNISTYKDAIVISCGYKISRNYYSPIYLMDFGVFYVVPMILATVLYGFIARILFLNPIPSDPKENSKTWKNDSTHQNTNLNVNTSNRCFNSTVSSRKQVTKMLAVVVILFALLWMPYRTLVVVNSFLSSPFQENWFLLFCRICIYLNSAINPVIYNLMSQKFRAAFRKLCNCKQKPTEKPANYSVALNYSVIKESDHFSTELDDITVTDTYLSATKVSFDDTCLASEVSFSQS
Cytochrome P450 1A2 (Homo sapiens), sequence (P05177 whole entry, looked up): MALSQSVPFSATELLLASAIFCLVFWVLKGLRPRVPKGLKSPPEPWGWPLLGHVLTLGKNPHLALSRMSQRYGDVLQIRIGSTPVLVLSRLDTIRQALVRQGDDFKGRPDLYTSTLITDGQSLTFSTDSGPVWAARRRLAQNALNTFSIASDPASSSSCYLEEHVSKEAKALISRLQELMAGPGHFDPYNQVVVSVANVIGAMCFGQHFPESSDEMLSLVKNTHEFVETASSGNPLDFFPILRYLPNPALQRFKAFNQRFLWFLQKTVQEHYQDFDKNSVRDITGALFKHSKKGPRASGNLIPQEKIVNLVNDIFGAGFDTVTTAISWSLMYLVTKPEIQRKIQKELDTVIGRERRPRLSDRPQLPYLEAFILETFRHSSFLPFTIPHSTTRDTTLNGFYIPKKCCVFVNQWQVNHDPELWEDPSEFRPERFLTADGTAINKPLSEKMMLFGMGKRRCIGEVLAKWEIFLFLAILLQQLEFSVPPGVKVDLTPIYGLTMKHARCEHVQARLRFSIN
Cytochrome P450 2C19 (Homo sapiens), sequence (P33261 whole entry, looked up): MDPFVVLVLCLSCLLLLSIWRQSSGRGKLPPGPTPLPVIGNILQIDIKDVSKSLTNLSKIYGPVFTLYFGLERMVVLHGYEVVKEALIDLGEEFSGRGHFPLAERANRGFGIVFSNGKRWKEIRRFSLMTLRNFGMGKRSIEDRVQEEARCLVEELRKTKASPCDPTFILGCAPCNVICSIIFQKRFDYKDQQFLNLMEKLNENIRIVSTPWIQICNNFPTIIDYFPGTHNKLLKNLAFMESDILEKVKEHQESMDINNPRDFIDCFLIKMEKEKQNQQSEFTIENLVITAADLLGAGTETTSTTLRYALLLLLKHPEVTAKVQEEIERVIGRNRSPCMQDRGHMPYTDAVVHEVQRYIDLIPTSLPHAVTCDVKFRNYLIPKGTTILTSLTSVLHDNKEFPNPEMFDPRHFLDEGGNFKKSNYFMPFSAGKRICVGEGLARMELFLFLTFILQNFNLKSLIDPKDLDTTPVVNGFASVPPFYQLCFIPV
Nuclear receptor subfamily 1 group I member 2 (Homo sapiens), sequence (O75469 whole entry, looked up): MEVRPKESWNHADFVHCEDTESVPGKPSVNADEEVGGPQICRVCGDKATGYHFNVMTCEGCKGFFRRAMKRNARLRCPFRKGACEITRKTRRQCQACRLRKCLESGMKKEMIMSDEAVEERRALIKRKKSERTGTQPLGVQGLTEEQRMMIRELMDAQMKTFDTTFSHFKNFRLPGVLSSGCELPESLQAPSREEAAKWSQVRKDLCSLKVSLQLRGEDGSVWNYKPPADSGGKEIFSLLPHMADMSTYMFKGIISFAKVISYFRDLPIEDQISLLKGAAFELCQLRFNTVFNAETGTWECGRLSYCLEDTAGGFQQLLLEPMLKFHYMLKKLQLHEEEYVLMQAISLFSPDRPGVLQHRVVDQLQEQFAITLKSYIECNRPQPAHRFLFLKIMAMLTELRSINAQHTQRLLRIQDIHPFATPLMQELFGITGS
Nuclear receptor subfamily 1 group I member 2 (Rattus norvegicus), sequence (Q9R1A7 whole entry, looked up): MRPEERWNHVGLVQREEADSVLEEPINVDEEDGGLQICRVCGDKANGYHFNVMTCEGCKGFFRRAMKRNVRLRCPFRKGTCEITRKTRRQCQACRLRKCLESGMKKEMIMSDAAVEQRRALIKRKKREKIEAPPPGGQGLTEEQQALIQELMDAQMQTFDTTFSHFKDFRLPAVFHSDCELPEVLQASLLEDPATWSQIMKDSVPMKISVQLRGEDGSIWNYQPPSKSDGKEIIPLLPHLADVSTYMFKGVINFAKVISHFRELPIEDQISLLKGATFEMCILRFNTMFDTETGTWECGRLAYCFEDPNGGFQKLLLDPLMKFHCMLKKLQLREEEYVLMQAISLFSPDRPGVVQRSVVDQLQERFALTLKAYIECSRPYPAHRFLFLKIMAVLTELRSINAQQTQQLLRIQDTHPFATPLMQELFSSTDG

CC(O)CN (stereo not drawn)
inactive: outcome [1] | Potency [2] | Potency [3] | Potency [4] | Potency [5] | Potency [6] | Potency [7] | Potency [8] | Potency [9] | Potency [10] | Potency [11] | Potency [12] | Potency [13]

CCC(=O)O[C@@H]1C[C@H]2CC[C@]1(C)C2(C)C
inactive: outcome [1] | Potency [2] | Potency [3] | Potency [4] | Potency [5] | Potency [6] | Potency [7] | Potency [8] | Potency [9] | Potency [10] | Potency [11] | Potency [12]

O=C(C1CCCCC1)N1CC(=O)N2CCCc3ccccc3C2C1 (stereo not drawn)
inactive: outcome [1] | Potency [2] | Potency [3] | Potency [4] | Potency [5] | Potency [6] | Potency [8] | Potency [11]
active: Potency [7] 7.5 µM | Potency [9] 4.9 µM | Potency [10] 13.8 µM

Clc1ccccc1-c1nc(-c2ccncc2)no1
active: Potency [7] 5.31 µM | Potency [8] 13.8 µM | Potency [9] 0.977 µM | Potency [11] 0.512 µM | Potency [13] 30.9 µM
inactive: outcome [1] | Potency [2] | Potency [3] | Potency [4] | Potency [5] | Potency [6] | Potency [12]

O=C(O)c1c2ccccc2cc2ccccc12
inactive: outcome [1] | Potency [2] | Potency [3] | Potency [4] | Potency [5] | Potency [6] | Potency [7] | Potency [8] | Potency [9] | Potency [12] | Potency [13]
active: Potency [10] 31.6 µM | Potency [11] 10 µM

CC1=C(C)C(=O)C(C(CCCCCC(=O)O)c2ccccc2)=C(C)C1=O (stereo not drawn)
active: Potency [4] 26.6 µM | Potency [9] 24.5 µM | Potency [10] 17.4 µM
inactive: outcome [1] | Potency [2] | Potency [3] | Potency [5] | Potency [6] | Potency [7] | max activation [14] -6.02% | Potency [15] | Potency [8] | Potency [11] | Potency [12] | Potency [13]

Cc1cc(C)c(C)c(O)c1
active: Potency [11] 31.7 µM
inactive: outcome [1] | Potency [2] | Potency [3] | Potency [4] | Potency [5] | Potency [6] | Potency [7] | Potency [8] | Potency [9] | Potency [10] | Potency [12]

CCCCCCCCCCCCCCCCN
inactive: outcome [1] | Potency [2] | Potency [3] | Potency [4] | Potency [5] | Potency [6] | Potency [7] | max activation [14] -4.68% | Potency [15] | Potency [10] | Potency [11] | Potency [12] | Potency [13]

CC(=O)c1ccc(Cl)c(Cl)c1Cl
inactive: outcome [1] | Potency [2] | Potency [3] | Potency [4] | Potency [5] | Potency [6] | Potency [7] | Potency [8] | Potency [10] | Potency [13]
active: Potency [9] 70.9 µM | Potency [11] 11.2 µM
